Results as given in PubChem BioAssay AID652071 (NMMLSC, 2013).
Activity calls are given as the source filed them. The rule behind the calls is not given here.

Experiment: yeast cytosolic pH changes via V-ATPase – S. cerevisiae, pHLuorin, powder set 4, dose response (AID 652071)
Details: S. cerevisiae pHLuorin cytosolic pH fluorescence; series mostly up to 100 µM

Row | Compound | outcome
1 | NC(=O)c1cccc(C(=O)Nc2ccccc2N2CCCCC2)c1 | inactive
2 | CN(C)Cc1cccc(C(=O)Nc2ccccc2N2CCCCC2)c1 | inactive
3 | CN1CCN(c2ccccc2NC(=O)c2cccc(Cl)n2)CC1 | inactive
4 | CN1CCN(c2ccccc2NC(=O)c2cccc(C(=O)N(C)C)c2)CC1 | inactive
5 | CN1CCN(c2ccccc2NC(=O)c2cncc(N)n2)CC1 | inactive
6 | CN1CCN(c2ccccc2NC(=O)c2cnc(N)o2)CC1 | inactive
7 | N#CCc1cccc(C(=O)Nc2ccccc2N2CCCCC2)c1 | inactive
8 | CC(=O)N1CCN(c2ccccc2NC(=O)c2cncc(N)n2)CC1 | inactive
9 | CC(=O)N1CCN(c2ccccc2NC(=O)c2ccc(C(C)(C)C)o2)CC1 | inactive
10 | CN1CCN(c2ccccc2NC(=O)c2cccc(C(N)=O)c2)CC1 | inactive
11 | CC(=O)N1CCN(c2ccccc2NC(=O)c2cccc(C(F)(F)F)n2)CC1 | inactive
12 | CN1CCN(c2ccccc2NC(=O)c2cccc(Br)n2)CC1 | inactive
13 | O=C(Nc1ccccc1N1CCCCC1)c1ccc(C(F)(F)F)o1 | inactive
14 | CN1CCN(c2ccccc2NC(=O)c2occc2-c2ccccc2)CC1 | inactive
15 | CC(=O)N1CCN(c2ccccc2NC(=O)c2cccc(C)n2)CC1 | inactive
16 | O=C(Nc1ccccc1N1CCCCC1)c1cccc(C(F)(F)F)n1 | inactive
17 | O=C(Nc1ccccc1N1CCOCC1)c1occc1-c1ccccc1 | inactive

Row | Compound | outcome
18 | Cc1ccnc(C(=O)Nc2ccccc2N2CCCCC2)c1 | inactive
19 | COCc1ccc(C(=O)Nc2ccccc2N2CCCCC2)o1 | inactive
20 | Nc1cncc(C(=O)Nc2ccccc2N2CCCCC2)n1 | inactive
21 | CS(=O)(=O)c1cccc(C(=O)Nc2ccccc2N2CCOCC2)c1 | inactive
22 | CN(C)S(=O)(=O)c1cccc(C(=O)Nc2ccccc2N2CCCCC2)c1 | inactive
23 | CC(=O)N1CCN(c2ccccc2NC(=O)c2ccc(Cl)o2)CC1 | inactive
24 | CC(C)(C)c1ccc(C(=O)Nc2ccccc2N2CCCCC2)o1 | inactive
25 | CC(=O)N1CCN(c2ccccc2NC(=O)c2cc(Cl)ccn2)CC1 | inactive
26 | NC(=O)c1ccc(C(=O)Nc2ccccc2N2CCCCC2)o1 | inactive
27 | CN1CCN(c2ccccc2NC(=O)c2cccc(C#N)c2)CC1 | inactive
28 | CC(=O)N1CCN(c2ccccc2NC(=O)c2cccc(S(C)(=O)=O)c2)CC1 | inactive
29 | CN1CCN(c2ccccc2NC(=O)c2ccc(C(N)=O)o2)CC1 | inactive
30 | CC(=O)N1CCN(c2ccccc2NC(=O)c2cccc(CC#N)c2)CC1 | inactive
31 | CN1CCN(c2ccccc2NC(=O)c2cccc(S(C)(=O)=O)c2)CC1 | inactive
32 | CC(=O)N1CCN(c2ccccc2NC(=O)c2cc(C(F)(F)F)ccn2)CC1 | inactive
33 | CN1CCN(c2ccccc2NC(=O)c2cncc(Cl)n2)CC1 | inactive
34 | Cc1cccc(C(=O)Nc2ccccc2N2CCN(C)CC2)n1 | inactive
